Reference: PubChem BioAssay (NCI)
About 83,000 compounds went through this panel and 20% of them were active in at least one assay; those are over-represented in the sample as a whole.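 Cell lines were cultured in 96-well plates, exposed to a single compound concentration, and assessed for percent growth 48 hours later.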 Calls of active or inactive are those of the source. Rule for the calls: active = growth percent below 10; inactive = the rest.

Columns and labels:
Assay in all cases: NCI-60 one-dose screen, 48 h (100 = growth as untreated, 0 = no growth, -100 = all killed)
Settings in all cases: 10 µM unless noted
NCI-H23 lung = system: NCI-H23 lung
NCI-H226 lung = system: NCI-H226 lung
NCI-H322M lung = system: NCI-H322M lung
HOP-62 NSCLC = system: HOP-62 NSCLC
NCI-H460 lung = system: NCI-H460 lung
HOP-92 NSCLC = system: HOP-92 NSCLC
NCI-H522 lung = system: NCI-H522 lung
A549/ATCC NSCLC = system: A549/ATCC NSCLC
786-0 renal = system: 786-0 renal
COLO 205 colon = system: COLO 205 colon

Measured: growth

Cn1c(SCC(=O)c2ccco2)nc2ccccc2c1=O
inactive: NCI-H23 lung 97.4% | NCI-H226 lung 79.5% | NCI-H322M lung 91.8% | HOP-62 NSCLC 99.7% | NCI-H460 lung 101% | HOP-92 NSCLC 90.6% | NCI-H522 lung 101% | A549/ATCC NSCLC 108% | 786-0 renal 110% | COLO 205 colon 118%

O=C(O)c1ccc(-n2c(=O)n(-c3cccc(C(F)(F)F)c3)c(=O)c3cc(-c4ccc(F)cc4F)ccc32)cc1
inactive: NCI-H226 lung 10.4% | A549/ATCC NSCLC 10% | 786-0 renal 22.3% | COLO 205 colon 65.1%
active: NCI-H23 lung -4.43% | NCI-H322M lung 8.23% | HOP-62 NSCLC 6.54% | NCI-H460 lung 5.81% | HOP-92 NSCLC -28.5% | NCI-H522 lung -7.88%

COc1ccc(C2CC(c3cccc(OCCCCOc4cccc(C5=NOC(c6ccc(OC)cc6)C5)c4)c3)=NO2)cc1 (stereo not given)
inactive: NCI-H23 lung 103% | NCI-H226 lung 100% | NCI-H322M lung 94.7% | HOP-62 NSCLC 105% | NCI-H460 lung 102% | HOP-92 NSCLC 104% | NCI-H522 lung 86.4% | A549/ATCC NSCLC 88.5% | 786-0 renal 99.1% | COLO 205 colon 100%

O=C(Nc1cccc(C(F)(F)F)c1)N1CCN(c2cc(-c3cn(-c4ccccc4)nc3-c3cccc(O)c3)ccn2)CC1
inactive: NCI-H23 lung 37.7% | NCI-H226 lung 30.3% | NCI-H322M lung 73.9% | HOP-62 NSCLC 91.3% | NCI-H460 lung 63.4% | HOP-92 NSCLC 35.7% | NCI-H522 lung 31% | A549/ATCC NSCLC 44.8% | 786-0 renal 54.6% | COLO 205 colon 60%

Nc1ccc(Nc2ncnc3sc4c(c23)CCN(Cc2ccccc2)C4)cc1
inactive: NCI-H23 lung 102% | NCI-H226 lung 91.5% | NCI-H322M lung 101% | HOP-62 NSCLC 103% | NCI-H460 lung 105% | HOP-92 NSCLC 92.2% | NCI-H522 lung 91.3% | A549/ATCC NSCLC 100% | 786-0 renal 105% | COLO 205 colon 115%

Cc1ccsc1[C@H]1c2[nH]c3ccccc3c2C[C@H]2C(=O)N(CCCCCCC(=O)NO)CC(=O)N12
inactive: NCI-H23 lung 89.6% | NCI-H226 lung 97.3% | NCI-H322M lung 81.1% | HOP-62 NSCLC 101% | NCI-H460 lung 78.4% | HOP-92 NSCLC 92.6% | NCI-H522 lung 58.8% | A549/ATCC NSCLC 99.3% | 786-0 renal 99.1% | COLO 205 colon 96.5%

O=C(/C=C/c1ccc(Cl)c(Cl)c1)Nc1ncc(Cc2ccc(Cl)c(Cl)c2)s1
active: COLO 205 colon 4.63%
inactive: NCI-H23 lung 70.4% | NCI-H226 lung 70.7% | NCI-H322M lung 58.5% | HOP-62 NSCLC 50.9% | NCI-H460 lung 28.3% | HOP-92 NSCLC 92.7% | NCI-H522 lung 40.4% | A549/ATCC NSCLC 53.5% | 786-0 renal 78.8%

O=C(CSc1nc2ccccc2c(=O)n1CCc1ccccc1)Nc1ccc(S(=O)(=O)Nc2ccc(Cl)nn2)cc1
inactive: NCI-H23 lung 89.9% | NCI-H226 lung 88.1% | NCI-H322M lung 92.8% | HOP-62 NSCLC 95.8% | NCI-H460 lung 101% | HOP-92 NSCLC 79.7% | NCI-H522 lung 87.1% | A549/ATCC NSCLC 91.9% | 786-0 renal 102% | COLO 205 colon 101%

Cc1cc(C)cc(NC2=C(Cl)C(=O)c3nc(C)ccc3C2=O)c1
inactive: NCI-H23 lung 22.1% | NCI-H226 lung 28.5% | NCI-H322M lung 91.7% | HOP-62 NSCLC 101% | NCI-H460 lung 93.1% | HOP-92 NSCLC 118% | NCI-H522 lung 19% | A549/ATCC NSCLC 73.7% | 786-0 renal 79% | COLO 205 colon 107%

O=C(COc1ccc(/C=C2\C(=O)Nc3ccc(Cl)cc32)cc1)Nc1ccc(Cl)cc1
inactive: NCI-H23 lung 59.7% | NCI-H226 lung 74% | NCI-H322M lung 74.3% | HOP-62 NSCLC 63.2% | NCI-H460 lung 23.7% | HOP-92 NSCLC 93.5% | NCI-H522 lung 45.3% | A549/ATCC NSCLC 57% | 786-0 renal 68.3% | COLO 205 colon 90.5%

COc1ccc(C2C(C#N)=C(/N=C/c3ccc(Cl)cc3)Oc3c2sc2c(C)cccc32)cc1 (stereo not given)
active: NCI-H522 lung -40.8% | COLO 205 colon -22.3%
inactive: NCI-H23 lung 26.2% | NCI-H226 lung 45.4% | NCI-H322M lung 44.2% | HOP-62 NSCLC 29.8% | NCI-H460 lung 10.1% | HOP-92 NSCLC 30.5% | A549/ATCC NSCLC 34.2% | 786-0 renal 39.2%

N#C/C(=C\c1cccc2c1OCO2)C(=O)Nc1sc2c(c1C#N)CCCC2
inactive: NCI-H23 lung 102% | NCI-H226 lung 95.8% | NCI-H322M lung 89.1% | HOP-62 NSCLC 96.8% | NCI-H460 lung 110% | HOP-92 NSCLC 101% | NCI-H522 lung 94.2% | A549/ATCC NSCLC 104% | 786-0 renal 99.6% | COLO 205 colon 119%

COc1ccc2sc(NC(=O)CCCCCCNC(=O)C(O)(O)C(F)(F)F)nc2c1
active: NCI-H23 lung 1.72% | NCI-H322M lung 4.96% | HOP-62 NSCLC -3.09% | NCI-H460 lung 7.12% | HOP-92 NSCLC -12.7% | NCI-H522 lung -42.7% | A549/ATCC NSCLC 2.41% | COLO 205 colon -69.9%
inactive: NCI-H226 lung 24.6% | 786-0 renal 13.1%

O=C(NCCNc1cc(-c2cn(-c3ccccc3)nc2-c2cccc(O)c2)ccn1)Nc1cc(C(F)(F)F)cc(C(F)(F)F)c1
inactive: NCI-H23 lung 98.1% | NCI-H226 lung 85% | NCI-H322M lung 86.5% | HOP-62 NSCLC 95% | NCI-H460 lung 102% | HOP-92 NSCLC 89.6% | NCI-H522 lung 92.2% | A549/ATCC NSCLC 96.5% | 786-0 renal 99% | COLO 205 colon 107%

NS(=O)(=O)c1ccc(CCn2c(-c3ccc(C(=O)O)cc3)nc(-c3ccccc3)c2-c2ccccc2)cc1
inactive: NCI-H23 lung 98.4% | NCI-H226 lung 98.3% | NCI-H322M lung 97% | HOP-62 NSCLC 104% | NCI-H460 lung 107% | HOP-92 NSCLC 94.6% | NCI-H522 lung 96.8% | A549/ATCC NSCLC 105% | 786-0 renal 103% | COLO 205 colon 112%

CC1=C(SCC(=O)OCCCCCC(C)C)C(=O)c2ccccc2C1=O
inactive: NCI-H23 lung 89% | NCI-H226 lung 93.8% | NCI-H322M lung 100% | HOP-62 NSCLC 106% | NCI-H460 lung 102% | HOP-92 NSCLC 85% | NCI-H522 lung 68.4% | A549/ATCC NSCLC 105% | 786-0 renal 99.9% | COLO 205 colon 125%
